# Measured values from the supplement of paper PMC7695840.
# Where a name gives a salt, the structure may show the parent alone.
# Experiments:
# [1] = tested on: Staphylococcus aureus MW2 delta-mecA (mecA-); experiment: normalized GFP fluorescence (growth of mecA- strain) (fraction of control range); higher = more growth of mecA- strain; settings: compound concentration: 150 uM; cefoxitin: subinhibitory; fluorescent label: GFP
# Method in brief: (§1)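 A 1:1 mix of pre-induced S. aureus MW2 cells, DsRed-labeled with the gene and GFP-labeled without it, was grown in LB with a daily-set subinhibitory antibiotic dose on 150 μM compound (1.5% DMSO) in 1536-well plates, single replicate. Growth lasted 20 h at 37 °C, 90% humidity, without shaking, and DsRed (540/590) and GFP (485/520) were then read. Channels were scaled per plate to single-strain control medians, and plates with high untreated ratios and rows with DsRed/GFP >10 were removed.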
# [2] = tested on: Staphylococcus aureus MW2 (mecA+); experiment: normalized DsRed fluorescence (growth of mecA+ strain) (fraction of control range); higher = more growth of mecA+ strain; settings: compound concentration: 150 uM; cefoxitin: subinhibitory; fluorescent label: DsRed
# Method in brief: as §1
Structure (SMILES),normalized GFP fluorescence [1],normalized DsRed fluorescence [2]
CC(C)/N=c1\cc2n(-c3ccc(Cl)cc3)c3ccccc3nc-2cc1Nc1ccc(Cl)cc1,0.344,1.15
CN1CCN(C2=Nc3ccccc3Oc3ccc(Cl)cc32)CC1,0.35,1.01
COc1cc2nc(N3CCN(C(=O)C4COc5ccccc5O4)CC3)nc(N)c2cc1OC (centres undefined) [Doxazosin mesylate],0.0162,1.12
Cc1nc2n(c(=O)c1CCN1CCC(c3noc4cc(F)ccc34)CC1)CCCC2O (centres undefined),0.379,0.72
CC(=O)O[C@]1(C(C)=O)CC[C@H]2[C@@H]3C=C(C)C4=CC(=O)CC[C@]4(C)[C@H]3CC[C@@]21C,0.381,0.78
NC(=O)c1cn(Cc2c(F)cccc2F)nn1 [Rufinamide (Banzel)],0.199,0.955
CC(=O)[C@@]1(O)CC[C@H]2[C@@H]3CCC4=CC(=O)CCC4=C3[C@@H](c3ccc(N(C)C)cc3)C[C@@]21C [Ulipristal],0.57,0.967
COc1cc(NS(=O)(=O)c2ccc(N)cc2)nc(OC)n1,0.338,1.32
C=C1CC[C@H](O)C/C1=C/C=C1\CCC[C@]2(C)[C@@H]([C@H](C)CCCC(C)(C)O)CC[C@@H]12 [Calcifediol],-0.0113,0.65
Cc1cc(O)cc(C)c1Cl,0.0289,0.544
CN1CCC[C@@H]1CCO[C@](C)(c1ccccc1)c1ccc(Cl)cc1 [Clemastine Fumarate],0.00687,0.338
CN(C)CCOC(=O)C(c1ccccc1)C1(O)CCCC1 (centres undefined),0.34,0.757
NCCCC[C@H](N[C@@H](CCc1ccccc1)C(=O)O)C(=O)N1CCC[C@H]1C(=O)O,0.972,0.642
CN1CCC[C@@H]1Cc1c[nH]c2ccc(CCS(=O)(=O)c3ccccc3)cc12,0.194,0.948
O=C(CCCN1CCC(O)(c2ccc(Br)cc2)CC1)c1ccc(F)cc1,0.243,1.21
Cc1ccc(C)c(OCCCC(C)(C)C(=O)O)c1,0.121,1.54
NC(=O)N1c2ccccc2CC(=O)c2ccccc21,0.596,0.408
CC(=O)Oc1cccc(O)c1,0.353,0.584
CC(=O)[C@H]1CC[C@H]2[C@@H]3CCC4=CC(=O)CC[C@]4(C)[C@H]3CC[C@]12C,0.278,0.415
CNC(=O)c1cc(Oc2ccc(NC(=O)Nc3ccc(Cl)c(C(F)(F)F)c3)c(F)c2)ccn1 [Regorafenib (BAY 73-4506)],0.0128,0.0729
COc1cc(C(=O)NS(=O)(=O)c2ccccc2C)ccc1Cc1cn(C)c2ccc(NC(=O)OC3CCCC3)cc12 [Zafirlukast (Accolate)],-0.00168,0.0292
N=C(N)NC(=O)c1nc(Cl)c(N)nc1N,0.602,0.971
CN(C)CC/C=C1/c2ccccc2Sc2ccc(Cl)cc21,0.0199,1.12
Cc1ccc(/C(=C\CN2CCCC2)c2ccccn2)cc1,0.244,0.576
CC(C)(C)NCC(O)c1cc(O)cc(O)c1 (centres undefined),0.587,0.611
C#C[C@]1(OC(C)=O)CC[C@H]2[C@@H]3CCC4=CC(=NO)CC[C@@H]4[C@H]3CC[C@@]21CC (mixture of isomers),0.0291,0.642

Structure (SMILES),normalized GFP fluorescence [1],normalized DsRed fluorescence [2]
N#Cc1ccc2[nH]cc(CCCCN3CCN(c4ccc5oc(C(N)=O)cc5c4)CC3)c2c1,0.0415,0.987
CCN(CC)CCOC(=O)c1ccc(N)cc1,0.335,0.634
CN(C)CCOC(c1ccc(Cl)cc1)c1ccccn1 (centres undefined),0.55,0.618
C=CC(N)CCC(=O)O (centres undefined),0.441,0.716
CCOC(=O)n1ccn(C)c1=S [Carbimazole],0.708,0.813
CCc1c2c(nc3ccc(OC(=O)N4CCC(N5CCCCC5)CC4)cc13)-c1cc3c(c(=O)n1C2)COC(=O)[C@]3(O)CC,0.461,0.626
O=C(O)COCCN1CCN(C(c2ccccc2)c2ccc(Cl)cc2)CC1 (centres undefined),0.0457,0.556
CCCCCC(C)N (centres undefined),0.403,0.663
O=c1ccn([C@@H]2O[C@H](CO)[C@@H](O)[C@H]2O)c(=O)[nH]1 [Uridine],0.265,0.849
CN(C)CCCN1c2ccccc2Sc2ccc(Cl)cc21,-0.00289,1.26
O=P(O)(O)C(O)(Cn1ccnc1)P(=O)(O)O [Zoledronic Acid (Zoledronate)],0.313,0.685
O=C(O)CCCC[C@@H]1SC[C@@H]2NC(=O)N[C@@H]21,0.414,0.604
O[C@H]1[C@H](O)[C@@H](O)[C@H](O)[C@@H](O)[C@H]1O,0.236,0.698
CC12CC3CC(C)(C1)CC(N)(C3)C2,0.384,0.672
Cc1noc(NS(=O)(=O)c2ccc(N)cc2)c1C,0.025,0.437
OCc1cccnc1,0.896,0.471
CN(c1nccc(=O)[nH]1)C1CCN(c2nc3ccccc3n2Cc2ccc(F)cc2)CC1 [Mizolastine (Mizollen)],0.387,0.462
O=C(O)Cc1ccccc1Nc1c(Cl)cccc1Cl [Diclofenac],0.0393,0.175
CCc1nn(CCCN2CCN(c3cccc(Cl)c3)CC2)c(=O)n1CCOc1ccccc1,0.108,0.736
C[C@H]1C[C@H]2[C@@H]3CCC4=CC(=O)C=C[C@]4(C)[C@@]3(F)[C@@H](O)C[C@]2(C)[C@@]1(O)C(=O)CO [Betamethasone (Celestone)],0.0397,1.3
Cc1oncc1C(=O)Nc1ccc(C(F)(F)F)cc1,0.0504,1.25
COc1ccccc1OCC(O)CN1CCN(CC(=O)Nc2c(C)cccc2C)CC1 (centres undefined),0.863,0.62
O=C(NCCO[N+](=O)[O-])c1cccnc1 [Nicorandil (Ikorel)],0.624,0.986
NS(=O)(=O)c1cc(Cl)c(Cl)c(S(N)(=O)=O)c1 [Dichlorphenamide (Diclofenamide)],0.31,0.653
CC[N+](C)(C)Cc1ccccc1Br,0.178,0.523
CC(C)c1ccc2oc3nc(N)c(C(=O)O)cc3c(=O)c2c1,0.212,0.319

Structure (SMILES),normalized GFP fluorescence [1],normalized DsRed fluorescence [2]
CN(C)CCOC(c1ccccc1)c1ccccc1,0.272,0.789
Cc1ncc([N+](=O)[O-])n1CCO,0.562,0.581
CC(CN(C)C)CN1c2ccccc2CCc2ccccc21 (centres undefined),0.0825,1.55
Nc1nc2[nH]cc(CCc3ccc(C(=O)N[C@@H](CCC(=O)O)C(=O)O)cc3)c2c(=O)[nH]1,0.937,0.63
O=NN(CCCl)C(=O)NC1CCCCC1,0.569,0.767
COC(c1ccccc1)(c1ccccc1)[C@H](Oc1nc(C)cc(C)n1)C(=O)O [Ambrisentan],0.466,0.281
CN1C2=CC(=O)/C(=N\NC(N)=O)C=C2CC1S(=O)(=O)O (centres undefined) [Carbazochrome sodium sulfonate],0.171,0.676
C[C@@H]1CCN(C(=O)CC#N)C[C@@H]1N(C)c1ncnc2[nH]ccc12,0.325,0.9
C[C@]12C=CC(=O)N[C@@H]1CC[C@@H]1[C@@H]2CC[C@]2(C)[C@@H](C(=O)Nc3cc(C(F)(F)F)ccc3C(F)(F)F)CC[C@@H]12 [Dutasteride],0.284,0.52
CCN(Cc1ccncc1)C(=O)C(CO)c1ccccc1 (centres undefined),0.402,0.607
CN1CCCC(n2nc(Cc3ccc(Cl)cc3)c3ccccc3c2=O)CC1 (centres undefined) [Azelastine hydrochloride (Astelin)],0.112,1.13
O=C(Nc1c(Cl)cncc1Cl)c1ccc(OC(F)F)c(OCC2CC2)c1 [Roflumilast (Daxas)],0.368,0.773
O=C(O)C[C@H](O)C[C@H](O)/C=C/c1c(C2CC2)nc2ccccc2c1-c1ccc(F)cc1 [Pitavastatin calcium (Livalo)],-0.0148,0.559
CC(C)NCC(O)COc1cccc2ccccc12 (centres undefined),0.142,1.24
CC(COc1ccccc1)N(CCCl)Cc1ccccc1 (centres undefined),0.632,0.449
Cn1c(=O)c2nc[nH]c2n(C)c1=O,0.449,0.42
O=C(NC[C@H]1CN(c2ccc(N3CCOCC3=O)cc2)C(=O)O1)c1ccc(Cl)s1 [Rivaroxaban (Xarelto)],0.0017,0.837
CC1(C)O[C@@H]2C[C@H]3[C@@H]4CCC5=CC(=O)CC[C@]5(C)[C@@]4(F)[C@@H](O)C[C@]3(C)[C@]2(C(=O)CCl)O1,0.195,0.844
CC(C)(C(=O)O)c1ccc(C(O)CCCN2CCC(C(O)(c3ccccc3)c3ccccc3)CC2)cc1 (centres undefined),0.393,1.03
Cc1cccc(C)c1OCC(=O)N[C@@H](Cc1ccccc1)[C@@H](O)C[C@H](Cc1ccccc1)NC(=O)[C@H](C(C)C)N1CCCNC1=O [Lopinavir (ABT-378)],0.126,0.671
O=C(CCCCCCC(=O)Nc1ccccc1)NO [Vorinostat (SAHA)],0.386,0.944
C=C1/C(=C\C=C2/CCC[C@]3(C)[C@@H]([C@H](C)CCCC(C)(C)O)CC[C@@H]23)C[C@@H](O)C[C@@H]1O [Calcitriol (Rocaltrol)],-0.00685,1
C[C@H]1O[C@@H](O[C@H]2[C@@H](O)C[C@H](O[C@H]3[C@@H](O)C[C@H](O[C@H]4CC[C@@]5(C)[C@H](CC[C@@H]6[C@@H]5CC[C@]5(C)[C@@H](C7=CC(=O)OC7)CC[C@]65O)C4)O[C@@H]3C)O[C@@H]2C)C[C@H](O)[C@@H]1O,0.212,0.724
C=CC(=O)N1CCC[C@@H](n2nc(-c3ccc(Oc4ccccc4)cc3)c3c(N)ncnc32)C1,0.0101,1.1
COc1ccc2c(c1)C(=O)N(CCc1ccc(S(=O)(=O)NC(=O)NC3CCCCC3)cc1)C(=O)C2(C)C [Gliquidone],0.017,0.134
